# According to ChEMBL document CHEMBL3988442, “University of Dundee, Small-Polar-MMV Screening Library” (2021):
# For some of these results: Entries with a potency or affinity are not part of this list.
# Tests used:
# Parameters in all cases: scale not given: direction of the effect not stated beside the values
# [1] = target: Protein translocase subunit SecA (Escherichia coli (strain K12)) (UniProt P10408); test: Assay to Identify E. coli SecA ATPase Inhibitors; type: functional; settings: 30 µM
# [2] = target: T1, Ubiquitin-activating enzyme e1, putative (Leishmania donovani (strain BPK282A1)) (UniProt E9BSI1); test: Leishmania donovani Ubiquitin Activating Enzyme (LdE1); type: functional; settings: 30 µM
# T1 sequence (whole entry): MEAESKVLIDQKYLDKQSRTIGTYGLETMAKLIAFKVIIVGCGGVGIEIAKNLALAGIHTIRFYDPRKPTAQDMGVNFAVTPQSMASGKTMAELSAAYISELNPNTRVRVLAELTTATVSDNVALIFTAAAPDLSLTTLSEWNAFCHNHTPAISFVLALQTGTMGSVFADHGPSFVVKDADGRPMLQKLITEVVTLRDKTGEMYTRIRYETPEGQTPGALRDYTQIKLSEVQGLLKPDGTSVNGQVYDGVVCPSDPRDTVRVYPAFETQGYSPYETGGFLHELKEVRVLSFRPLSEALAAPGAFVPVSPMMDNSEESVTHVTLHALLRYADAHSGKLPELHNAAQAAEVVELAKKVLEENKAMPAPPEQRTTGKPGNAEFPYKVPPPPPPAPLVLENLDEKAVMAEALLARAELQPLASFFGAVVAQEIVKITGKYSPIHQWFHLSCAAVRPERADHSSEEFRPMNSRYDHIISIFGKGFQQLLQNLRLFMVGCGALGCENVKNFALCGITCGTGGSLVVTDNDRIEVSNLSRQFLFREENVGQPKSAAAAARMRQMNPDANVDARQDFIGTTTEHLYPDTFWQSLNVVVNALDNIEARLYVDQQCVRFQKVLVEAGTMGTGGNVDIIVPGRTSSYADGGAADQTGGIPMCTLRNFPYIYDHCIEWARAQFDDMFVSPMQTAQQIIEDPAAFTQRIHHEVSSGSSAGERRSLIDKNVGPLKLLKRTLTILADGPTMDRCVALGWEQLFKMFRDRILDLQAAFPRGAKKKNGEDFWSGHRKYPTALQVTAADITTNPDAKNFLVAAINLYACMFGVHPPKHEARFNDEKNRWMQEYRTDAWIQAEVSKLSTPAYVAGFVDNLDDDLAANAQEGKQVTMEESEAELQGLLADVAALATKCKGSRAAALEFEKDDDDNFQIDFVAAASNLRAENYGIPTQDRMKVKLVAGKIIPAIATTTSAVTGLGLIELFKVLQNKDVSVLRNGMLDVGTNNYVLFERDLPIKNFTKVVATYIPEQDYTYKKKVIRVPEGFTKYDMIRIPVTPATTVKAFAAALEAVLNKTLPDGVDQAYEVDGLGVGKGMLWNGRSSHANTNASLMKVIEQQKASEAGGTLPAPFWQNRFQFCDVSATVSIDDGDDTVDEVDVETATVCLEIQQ
# [3] = target: AMP-activated protein kinase, AMPK (Homo sapiens) (UniProt P54646+O43741+P54619+Q9UGJ0+Q9Y478+Q13131+Q9UGI9); test: AMP-dependent Kinase enzyme assay. An in vitro enzyme assay that detects ADP turnover that is directly proportional to AMPK activity. This uses naive AMPK that is activated during the assay with MK-8722; type: functional; settings: 30 µM
# [4] = target: Sialic acid-binding Ig-like lectin 9 (Homo sapiens) (UniProt Q9Y336); test: Hs-Siglec9 ALPHAscreen SOP 20170721; settings: 10 µM
# Trypanosoma cruzi = test: Trypanosoma cruzi phosphomannomutase and mannose-1-phosphate guanylyltransferase assay; type: functional; settings: 10 µM
# [5] = target: T2, Arginase-2, mitochondrial (Homo sapiens) (UniProt P78540); test: in vitro enzyme assay to detect the production of urea directly proportional to the activity of Arginase II; type: functional; settings: 33.3 µM; further: in the data most compounds retested in dose-response had high values
# T2 sequence (whole entry): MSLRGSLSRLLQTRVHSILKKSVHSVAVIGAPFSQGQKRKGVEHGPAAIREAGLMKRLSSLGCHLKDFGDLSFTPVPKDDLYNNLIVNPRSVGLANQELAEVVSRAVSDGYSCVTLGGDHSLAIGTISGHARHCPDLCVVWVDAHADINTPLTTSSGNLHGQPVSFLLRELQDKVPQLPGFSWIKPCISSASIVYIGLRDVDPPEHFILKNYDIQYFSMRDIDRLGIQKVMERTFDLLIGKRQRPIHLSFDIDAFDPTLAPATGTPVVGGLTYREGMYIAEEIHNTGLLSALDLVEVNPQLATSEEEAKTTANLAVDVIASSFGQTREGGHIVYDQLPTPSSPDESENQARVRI
# [6] = target: T3, Proteasome subunit beta (Trypanosoma cruzi) (UniProt O96673); test: Trypanosoma cruzi proteasome chymotrypsin-like activity (TcProtChymo) assay.; further: in the data most compounds retested in dose-response had high values; type: functional; settings: 9.37 µM
# T3 sequence (whole entry): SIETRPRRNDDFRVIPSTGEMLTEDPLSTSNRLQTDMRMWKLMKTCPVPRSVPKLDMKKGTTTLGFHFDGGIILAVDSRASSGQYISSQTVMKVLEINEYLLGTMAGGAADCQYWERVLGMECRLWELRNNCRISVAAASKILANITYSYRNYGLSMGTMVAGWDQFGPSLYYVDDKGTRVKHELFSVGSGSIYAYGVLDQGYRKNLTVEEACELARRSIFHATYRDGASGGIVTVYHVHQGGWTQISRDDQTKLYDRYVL
# Homo sapiens = species on record: Homo sapiens; test: To identify inhibition of the IFN signalling (Jak-Stat) pathway via expression of an eGFP reporter gene under the control of an IFN-stimulated response element (ISRE) containing MxA promoter.; type: functional; settings: 30 µM
# [7] = target: T4, Tyrosyl-tRNA synthetase, putative (Trypanosoma cruzi (strain CL Brener)) (UniProt Q4DSP6); test: Trypanosoma cruzi tyrosyl tRNA synthetase (TcYRS) _High Tyrosine SOP; type: functional; settings: 30 µM; further: in the data most compounds retested in dose-response had high values
# T4 sequence (whole entry): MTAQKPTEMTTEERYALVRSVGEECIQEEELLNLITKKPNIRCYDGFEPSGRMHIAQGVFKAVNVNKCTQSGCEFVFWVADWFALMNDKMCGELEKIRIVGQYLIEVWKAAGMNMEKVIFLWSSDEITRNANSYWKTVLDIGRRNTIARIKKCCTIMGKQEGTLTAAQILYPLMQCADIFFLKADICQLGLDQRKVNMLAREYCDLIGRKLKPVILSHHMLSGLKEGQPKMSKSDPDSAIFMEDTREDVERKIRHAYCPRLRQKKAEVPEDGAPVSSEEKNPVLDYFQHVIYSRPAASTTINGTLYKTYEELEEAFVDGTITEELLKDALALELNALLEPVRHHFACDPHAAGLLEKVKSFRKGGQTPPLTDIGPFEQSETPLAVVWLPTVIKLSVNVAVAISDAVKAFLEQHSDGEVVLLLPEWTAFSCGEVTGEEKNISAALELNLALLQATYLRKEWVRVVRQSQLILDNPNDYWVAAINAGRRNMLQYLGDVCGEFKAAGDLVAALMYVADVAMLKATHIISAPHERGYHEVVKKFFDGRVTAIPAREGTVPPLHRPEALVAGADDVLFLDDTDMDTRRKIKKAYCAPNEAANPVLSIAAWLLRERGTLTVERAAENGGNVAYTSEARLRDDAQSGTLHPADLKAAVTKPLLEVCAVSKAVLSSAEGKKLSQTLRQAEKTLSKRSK
# [8] = target: T4, Tyrosyl-tRNA synthetase, putative (Trypanosoma cruzi (strain CL Brener)); test: Trypanosoma cruzi tyrosyl tRNA synthetase (TcYRS) SOP; type: functional; settings: 30 µM
# [9] = target: Chromo domain-containing protein 1 (Saccharomyces cerevisiae (strain ATCC 204508 / S288c) (Baker's yeast)) (UniProt P32657); test: ScCHD-1 Enzyme Inhibition Assay; type: functional; settings: 30 µM; further: in the data most compounds retested in dose-response had high values
# Sequence of Chromo domain-containing protein 1 (Saccharomyces cerevisiae (strain ATCC 204508 / S288c) (Baker's yeast)) (P32657 whole entry, the tested form may be a part): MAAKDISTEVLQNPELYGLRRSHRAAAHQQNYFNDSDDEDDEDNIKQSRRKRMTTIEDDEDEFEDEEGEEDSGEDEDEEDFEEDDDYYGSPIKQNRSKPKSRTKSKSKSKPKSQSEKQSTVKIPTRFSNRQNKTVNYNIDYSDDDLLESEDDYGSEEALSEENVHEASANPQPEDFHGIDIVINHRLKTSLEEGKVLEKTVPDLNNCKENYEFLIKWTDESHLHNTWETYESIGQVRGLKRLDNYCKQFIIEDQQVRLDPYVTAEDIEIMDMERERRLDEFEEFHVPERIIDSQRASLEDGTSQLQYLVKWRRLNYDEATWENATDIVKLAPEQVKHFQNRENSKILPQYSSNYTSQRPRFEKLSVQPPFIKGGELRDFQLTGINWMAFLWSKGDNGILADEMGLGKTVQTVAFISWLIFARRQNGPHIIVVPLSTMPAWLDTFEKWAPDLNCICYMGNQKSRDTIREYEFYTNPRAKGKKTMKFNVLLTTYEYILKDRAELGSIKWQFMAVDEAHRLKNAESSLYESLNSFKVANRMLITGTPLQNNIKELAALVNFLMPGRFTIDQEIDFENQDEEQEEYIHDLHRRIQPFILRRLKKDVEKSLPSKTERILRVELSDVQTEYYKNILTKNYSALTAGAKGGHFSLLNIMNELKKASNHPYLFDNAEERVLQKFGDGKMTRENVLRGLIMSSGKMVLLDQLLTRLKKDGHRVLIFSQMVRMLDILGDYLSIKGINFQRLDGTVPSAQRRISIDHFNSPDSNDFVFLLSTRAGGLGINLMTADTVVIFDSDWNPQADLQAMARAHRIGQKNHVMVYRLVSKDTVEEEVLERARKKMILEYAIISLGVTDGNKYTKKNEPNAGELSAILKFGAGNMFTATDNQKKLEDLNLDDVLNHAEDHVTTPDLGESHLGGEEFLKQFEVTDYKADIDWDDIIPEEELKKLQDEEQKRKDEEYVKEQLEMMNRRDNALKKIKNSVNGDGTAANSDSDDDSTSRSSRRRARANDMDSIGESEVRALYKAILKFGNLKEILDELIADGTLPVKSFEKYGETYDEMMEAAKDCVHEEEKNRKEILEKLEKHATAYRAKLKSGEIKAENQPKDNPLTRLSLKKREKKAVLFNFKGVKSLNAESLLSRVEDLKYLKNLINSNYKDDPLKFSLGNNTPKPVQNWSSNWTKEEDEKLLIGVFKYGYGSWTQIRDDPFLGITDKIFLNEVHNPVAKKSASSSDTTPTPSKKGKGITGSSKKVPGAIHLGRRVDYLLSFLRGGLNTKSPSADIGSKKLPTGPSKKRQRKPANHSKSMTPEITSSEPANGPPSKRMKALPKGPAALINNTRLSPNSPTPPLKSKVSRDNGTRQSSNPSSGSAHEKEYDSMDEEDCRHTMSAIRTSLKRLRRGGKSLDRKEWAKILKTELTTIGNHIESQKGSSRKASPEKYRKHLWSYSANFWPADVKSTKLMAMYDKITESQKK
# Sequence of Protein translocase subunit SecA (Escherichia coli (strain K12)) (P10408 whole entry): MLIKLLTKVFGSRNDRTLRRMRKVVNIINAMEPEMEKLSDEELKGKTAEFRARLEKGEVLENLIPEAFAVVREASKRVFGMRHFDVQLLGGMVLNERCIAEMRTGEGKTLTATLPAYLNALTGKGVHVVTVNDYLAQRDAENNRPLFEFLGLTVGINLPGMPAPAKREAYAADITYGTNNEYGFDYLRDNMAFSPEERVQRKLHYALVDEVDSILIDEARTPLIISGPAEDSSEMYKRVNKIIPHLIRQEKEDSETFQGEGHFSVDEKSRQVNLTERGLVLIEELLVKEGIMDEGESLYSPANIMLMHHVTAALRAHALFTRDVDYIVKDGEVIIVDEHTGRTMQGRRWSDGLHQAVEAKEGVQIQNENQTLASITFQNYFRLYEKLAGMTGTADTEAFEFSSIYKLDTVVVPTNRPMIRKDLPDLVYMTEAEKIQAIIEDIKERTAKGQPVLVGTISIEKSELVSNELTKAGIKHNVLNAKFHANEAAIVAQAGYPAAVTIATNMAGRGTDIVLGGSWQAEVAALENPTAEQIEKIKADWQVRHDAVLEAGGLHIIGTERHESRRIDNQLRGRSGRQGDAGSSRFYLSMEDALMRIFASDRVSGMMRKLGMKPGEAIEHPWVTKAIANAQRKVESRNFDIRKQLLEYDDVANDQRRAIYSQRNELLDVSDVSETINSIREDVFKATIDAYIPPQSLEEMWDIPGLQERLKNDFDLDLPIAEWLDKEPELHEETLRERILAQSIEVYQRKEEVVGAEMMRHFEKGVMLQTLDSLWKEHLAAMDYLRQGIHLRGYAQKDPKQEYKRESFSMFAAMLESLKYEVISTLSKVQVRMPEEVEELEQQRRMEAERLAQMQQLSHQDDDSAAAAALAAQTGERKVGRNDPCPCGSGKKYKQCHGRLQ
# Sequence of Sialic acid-binding Ig-like lectin 9 (Homo sapiens) (Q9Y336 whole entry): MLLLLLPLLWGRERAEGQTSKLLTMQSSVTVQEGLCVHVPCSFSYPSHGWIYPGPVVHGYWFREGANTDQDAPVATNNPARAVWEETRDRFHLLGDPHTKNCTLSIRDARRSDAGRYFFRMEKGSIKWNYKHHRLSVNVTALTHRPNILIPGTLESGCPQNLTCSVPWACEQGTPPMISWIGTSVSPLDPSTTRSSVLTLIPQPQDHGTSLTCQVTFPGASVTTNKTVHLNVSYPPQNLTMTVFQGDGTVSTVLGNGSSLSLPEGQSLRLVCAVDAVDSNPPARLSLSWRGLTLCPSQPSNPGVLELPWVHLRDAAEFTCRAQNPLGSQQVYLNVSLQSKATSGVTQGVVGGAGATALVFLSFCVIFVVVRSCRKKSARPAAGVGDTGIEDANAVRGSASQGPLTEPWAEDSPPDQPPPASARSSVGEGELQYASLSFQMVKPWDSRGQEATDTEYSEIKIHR
Compound,Percent Effect [1],Percent Effect [2],Percent Effect [3],Percent Effect [4],Percent Effect (Trypanosoma cruzi),Percent Effect [5],Percent Effect [6],Percent Effect (Homo sapiens),Percent Effect [7],Percent Effect [8],Percent Effect [9]
CN(C)c1ccc(C(=O)NCC2(O)CCOCC2)cc1,-4.98%,2.7%,-2.16%,3.55%,3.48%,3.33%,13.1%,-3.96%,5.82%,12.2%,-5.31%
N#CCCN(CCC#N)C(=O)CN1CCCC1Cc1cccc(F)c1 (stereo unspecified),-3.46%,0%,-6.01%,-7.53%,3.32%,1.25%,24.6%,-17.1%,7.92%,8.54%,0.083%
CCOc1ccccc1C1CCCN1 (stereo unspecified),-5.25%,7.89%,2.38%,-2.36%,1.27%,-7.1%,15.4%,-5.78%,-1.06%,2.6%,-7.12%
Cc1ccc(CN2CC[C@H]3C[C@@H](c4nc(C5CC5)cs4)O[C@@H]3C2)o1,-2.45%,2.6%,0.23%,10%,10.1%,-48.3%,16.3%,36.5%,10.8%,16.1%,-1.64%
COCCN1CCc2cc(C(=O)NCC3CC3)c(NC(C)C)nc2CC1,-2.06%,8%,4.16%,9.64%,-1.74%,-27.8%,13.2%,55.7%,1.04%,12.5%,-10.2%
COCCCN1CCCN(C(C)c2nc(C3CC3)no2)CC1 (stereo unspecified),-1.91%,8.11%,-3.11%,15.8%,4.74%,-13.5%,6.46%,-3.07%,4.95%,15.8%,-1.39%
Cc1cc(CNC2CCCN(c3cccnn3)C2)no1 (stereo unspecified),-0.548%,-2.6%,-12.2%,5.49%,0.885%,-5.52%,15.5%,18.9%,5.38%,13.6%,-2.81%
CCOc1ccc(S(=O)(=O)NC(=O)CCC2CCCO2)cc1 (stereo unspecified),-3.8%,13.5%,-7.18%,-5.67%,0.283%,-5.21%,17.5%,1.86%,10.3%,18.5%,-9.06%
CNC(=O)Cn1cc(C#N)c(=O)c2cc(Br)ccc21,-5.47%,13.3%,-4.43%,16.9%,7.3%,7.29%,15.2%,9.36%,3.83%,13.6%,38.7%
COc1ccc(NC(=O)CCc2c(C)nc3cc(O)nn3c2C)cn1,-3.54%,0%,-317%,9.4%,6.18%,0.356%,8.62%,25.5%,7.77%,21.9%,-8.7%
Cc1ccccc1OCCC(=O)OC(C)C(=O)Nc1sccc1C(N)=O (stereo unspecified),-2.66%,-2.7%,6.19%,-3.07%,-9.09%,-10.2%,8.33%,44.8%,-15.1%,-16.1%,15.1%
